Mdm2-MdmX inh: human Mdm2/MdmX binding inhibition | SaOS-2 split-luciferase Mdm2/MdmX complementation, luminescence | inhibition, % at 8 µM | 3% of 330,000 active | AID 485346;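 active means inhibition of at least 50% at 8 µM in the primary screen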
Target sequence (O15151 whole entry, looked up): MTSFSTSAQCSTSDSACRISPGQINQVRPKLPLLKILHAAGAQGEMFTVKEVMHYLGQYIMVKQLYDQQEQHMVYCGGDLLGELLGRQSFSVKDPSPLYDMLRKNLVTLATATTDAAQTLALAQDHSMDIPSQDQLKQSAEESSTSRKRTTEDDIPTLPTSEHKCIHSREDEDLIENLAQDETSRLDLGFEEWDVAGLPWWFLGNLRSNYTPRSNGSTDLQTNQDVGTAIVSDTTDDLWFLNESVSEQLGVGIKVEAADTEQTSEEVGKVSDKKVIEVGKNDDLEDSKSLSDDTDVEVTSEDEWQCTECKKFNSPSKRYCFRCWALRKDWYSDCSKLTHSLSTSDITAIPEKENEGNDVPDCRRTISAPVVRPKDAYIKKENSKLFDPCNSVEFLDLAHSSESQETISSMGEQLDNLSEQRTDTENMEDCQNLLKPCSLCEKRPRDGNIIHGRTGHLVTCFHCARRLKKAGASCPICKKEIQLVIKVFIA
Target sequence (Q00987 whole entry, looked up): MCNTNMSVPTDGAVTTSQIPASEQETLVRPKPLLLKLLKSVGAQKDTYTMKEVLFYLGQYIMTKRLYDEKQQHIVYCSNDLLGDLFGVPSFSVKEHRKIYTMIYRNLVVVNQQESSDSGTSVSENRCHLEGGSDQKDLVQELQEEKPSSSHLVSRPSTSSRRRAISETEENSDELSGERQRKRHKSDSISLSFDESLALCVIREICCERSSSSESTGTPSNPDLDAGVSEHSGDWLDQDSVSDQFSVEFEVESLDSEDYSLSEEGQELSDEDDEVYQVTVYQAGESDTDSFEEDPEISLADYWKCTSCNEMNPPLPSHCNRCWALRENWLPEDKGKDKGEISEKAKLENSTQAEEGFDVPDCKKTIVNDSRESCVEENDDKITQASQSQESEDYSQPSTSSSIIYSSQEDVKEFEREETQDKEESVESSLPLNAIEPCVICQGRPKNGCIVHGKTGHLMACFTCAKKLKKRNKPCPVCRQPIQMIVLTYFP
MPTP block: blocks calcium-induced mitochondrial swelling; 1.4% of 360,000 active; inhibition, % at 10 µM; AID 602449; isolated mouse mitochondria, Ca2+ swelling absorbance, 30 min;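 active means inhibition of 50% or more, scaled per plate between neutral and stimulator controls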
Beta apoptosis: blocks beta cell apoptosis; protection from apoptosis, % (concentration not given with the values); 0.8% of 300,000 active; AID 435005; INS-1E cytokine-induced death, ATP luminescence, 48 h; percent of positive-control rescue, neutral wells zero;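 active means Every replicate reaches about 75%, or at least half do and their mean reaches it too, limit read from the data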;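 further: higher means more ATP so stronger rescue from cytokine killing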
Gli-Sufu block: blocks Gli-Sufu signaling in a luciferase reporter; Sufu-KO-LIGHT fibroblasts, Gli luciferase reporter luminescence; inhibition, % at 5 µM; 0.74% of 340,000 active; AID 588413;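 active means inhibition above about 55%, limit read from the data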
NR3A LBD binder: modulates the human NR3A ligand-binding domain. NR3A LBD differential scanning fluorimetry, Tm shift; 0% = protein alone, 100% = glycine-bound protein. Tm shift relative to glycine control, % at 25 µM. 2.5% of 340,000 active;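 active means melting temperature shift of at least 10% of the positive control shift, at one fixed dose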
CSC inhib: blocks cancer stem cells; inhibition, % at 7.5 µM; AID 2717; 1.1% of 300,000 active; cancer stem cell-like cells viability, luminescence; in the data active means inhibition above about 75%; tested in HMLE shEcad cells
Numbers stand for hits; – = inactive; ? = inconclusive; · = no result given. An excerpt weighted towards active compounds, which were near 6.6% of everything screened.

SMILES | Mdm2-MdmX inh | MPTP block | Beta apoptosis | Gli-Sufu block | NR3A LBD binder | CSC inhib
CCCCn1c(N)c(N(C)C(=O)C2CCCC2)c(=O)[nH]c1=O | – | – | – | – | 14.7 | ·
CC(=O)c1c(O)cc(C(C)C)n(-c2ccccc2)c1=O | – | – | – | – | 11.5 | –
O=C(Nc1nc2c(F)cc(F)cc2s1)C1CC(=O)N(Cc2ccco2)C1 (stereo unspecified) | – | – | – | – | – | –
CCCN(C(=O)c1cc(S(=O)(=O)N(C)c2ccccc2OC)ccc1C)C1CCS(=O)(=O)C1 (stereo unspecified) | · | – | · | – | – | ·
Cc1ccc(C(NC(=O)c2cccc(S(=O)(=O)N3CCN(C)CC3)c2)c2ccccc2)cc1 (stereo unspecified) | – | – | – | – | – | –
COc1cc(/C=C2/SC(=S)N(Cc3ccccc3)C2=O)cc(Cl)c1O | · | – | – | – | – | 117
CCC(=O)c1c[nH]c(C(=O)NCCCn2ccnc2)c1 | – | – | – | – | 12 | ·
Clc1ccc2[nH]c(-c3ccccc3)cc2c1 | – | – | – | – | 19.8 | –
COc1ccc(C(=O)Nc2cccc(NC(=O)c3cccs3)c2)cc1 | – | – | – | – | – | –
COc1ccc2c(Cl)c(C(=O)NCCc3ccc(S(N)(=O)=O)cc3)sc2c1 | – | – | – | – | – | –
NC(=S)NN=C1C=CCCC1 | · | – | · | – | – | ·
CSc1nc2c(c(=O)[nH]c(=O)n2C)n1Cc1ccc(Cl)cc1 | – | – | – | – | – | –
CC(=O)Oc1ccc(Cl)cc1/C=C/c1ccc2ccccc2n1 | – | – | – | – | – | –
COc1cccc(C(NC(C)=O)c2nc(-c3ccc4c(c3)OCO4)cs2)c1 (stereo unspecified) | · | – | · | · | · | ·
O=C(NNC(=S)Nc1ccc(Br)cc1)c1ccc(N2CCOCC2)c([N+](=O)[O-])c1 | – | – | – | – | 19 | –
CCOC(=O)C(Oc1ccc2c(-c3ccccc3)cc(=O)oc2c1)c1ccccc1 (stereo unspecified) | – | – | – | – | 11 | –
COc1ccc(NC(=O)Nc2ccccc2F)cc1 | – | – | – | – | – | –
CSc1ccc(Cl)c(C(=O)NCCOc2cc(C)ccc2C(C)C)c1 | – | – | – | – | – | –
COc1ccc(/C=C2\SC(=S)N(CCCC(=O)N3CCN(C)CC3)C2=O)cc1 | – | – | – | – | – | –
COc1cccc(CNC(=O)COC(=O)c2nn(C)c(=O)c3ccccc23)c1 | – | – | – | – | – | –
Cc1ccc(S(=O)(=O)/N=C2/NC(=O)/C(=C\c3cc(Br)cc(Br)c3O)S2)cc1 | – | – | – | – | – | –
CCC(=O)NC(c1ccc(C)cc1)c1cc([N+](=O)[O-])c2cccnc2c1O (stereo unspecified) | · | – | 83.1 | – | – | 100.4
O=C(O)c1ccc2c(c1)C(=O)/C(=C/c1ccccc1)C2=O | – | – | – | – | 26 | –
Cc1ccc(OCc2nnc(N)s2)cc1 | – | – | – | – | – | –
CC(=O)c1cccc(NC(=O)C(OC(=O)c2ccccc2NS(=O)(=O)c2cccs2)c2ccccc2)c1 (stereo unspecified) | – | – | – | – | 30 | –
SMILES | Mdm2-MdmX inh | MPTP block | Beta apoptosis | Gli-Sufu block | NR3A LBD binder | CSC inhib
Cc1cc(C)cc(OCC(=O)OCC(=O)NCc2cccs2)c1 | – | – | – | – | 16 | –
O=C(N/N=C/c1ccc([N+](=O)[O-])o1)c1cc2ccccc2o1 | – | – | 100 | – | 10 | –
CN(C)CCn1c(=O)n(-c2cccc(Cl)c2)c(=O)c2c3c(sc21)CCCCC3 | – | – | – | – | – | –
O=C(COc1cc(F)ccc1[N+](=O)[O-])Nc1ccc(N2CCCCC2)cc1 | – | – | – | – | – | –
O=c1c2ccccc2nc(/C=C/c2ccc([N+](=O)[O-])o2)n1CCCO | – | – | – | 71.2 | – | –
CN1CCN(c2ccccc2NC(=O)c2ccc(-c3ccccc3[N+](=O)[O-])o2)CC1 | – | – | – | – | – | –
CC(Cl)C(=O)N1c2ccccc2CCc2ccccc21 (stereo unspecified) | – | – | · | – | – | –
Cc1ccc2c(c1)CCCO[C@]21O[C@H](CCO)C[C@H](O)[C@H]1O | · | – | · | · | · | ·
CN(/N=C/c1cc(Br)cc(Br)c1O)c1cccc(C(F)(F)F)n1 | – | – | ? | – | – | 103
O=C(/C=C/c1ccccc1)NC(=S)NNC(=O)c1cnccn1 | – | – | 78.3 | – | – | 86.8
CCCn1c(=O)c2ccccc2n2c(SCCOc3ccc(OC)cc3)nnc12 | – | – | – | – | 11 | –
Cc1cccc(C(=O)Nc2ccc(S(=O)(=O)N3CCOCC3)cc2C)c1 | – | – | – | – | – | –
COC(=O)C(C)NC(=O)C12CC3CC(C1)CC(c1ccc(C)cc1)(C3)C2 (stereo unspecified) | – | – | – | – | – | –
Nc1ncnc2c1ncn2[C@@H]1O[C@H](CNCC(O)CO)[C@@H](O)[C@H]1O (stereo partly specified) | – | – | · | – | – | ·
COc1cc(/C=C/C(=O)NC(C)(C)C)ccc1OCc1ccccc1 | – | – | · | – | – | –
CSc1ccc(NC(=O)CSc2nc3[nH]c(=O)cc(O)c3s2)cc1 | – | – | – | – | 14 | –
O=C(N/N=C/c1ccncc1)c1ccc(NC(=O)c2cccc(Cl)c2)cc1 | – | – | · | – | 22 | –
S=C1NC[C@H](c2ccccc2)N1CCCCC1CCCCC1 | – | – | – | – | – | –
CC(=O)Oc1c(Cl)cc(Cl)cc1/C=C/c1ccc2ccccc2n1 | – | – | – | – | – | 108.6
COC(=O)c1ccc(N/N=C/c2cc([N+](=O)[O-])cc(OC)c2O)cc1 | – | – | – | – | 29.9 | –
COc1ccc(C(=O)NC(=S)NNC(=O)c2cnccn2)cc1OC | – | – | 81.7 | – | – | –
Clc1cccc2sc(N3CCN(c4ccccc4)CC3)nc12 | – | – | – | – | 18 | –
COCCCN1C(=O)C(CC(=O)NCCc2ccccn2)CC(C(=O)N2CCOCC2)=C1C (stereo unspecified) | · | – | · | · | · | ·
O=S(=O)(c1cccc(Br)c1)N1CCN(c2ccnc3cc(Cl)ccc23)CC1 | – | – | – | – | – | –
COc1cc(C(=O)NNC(=O)COc2cccc(F)c2)ccc1OCC(=O)N1CCOCC1 | – | – | – | – | – | –
CCCCCCOC(=O)Nc1ccc(S(=O)(=O)Nc2cccc([N+](=O)[O-])c2)cc1 | – | – | – | – | 29.6 | –
Cc1ccc(NC(=O)Nc2ccc(S(N)(=O)=O)cc2)cc1 | – | – | – | – | 11 | –

High-throughput results (PubChem)
